A selection: hits, their analogues and other compounds. The true share with any hit is near 2.9%.
GLP1R ag: GLP-1 receptor (human) agonism; P43220; HEK293 GLP-1R CRE-luciferase, luminescence, 4-6 h; cells express a hypersensitive GLP-1R form; Potency, µM (highest dose often 45.6 µM), inactives show top-dose activation, usual class: activators; hit rate 0.007% among 380,000; note: potency is the fitted concentration of half-maximal effect; % of control where 0% means no effect
LDHA block: LDHA (human) enzyme inhibition. purified LDHA, NADH/diaphorase-resazurin fluorescence; active compounds read low. activity change, % (values are at about 110 or 230 µM). hit rate 0.15% among 480,000. P00338; in the data active = activity change below about -30%; inconclusive = mostly about -25% to -30%;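 note: plate controls were DMSO wells for no effect and wells without enzyme for full effect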
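Human LDH5 at 2 nM final in Tris HCl pH 7.4 with 0.06 mM NADH and 0.2 mM pyruvate, reacted 5 minutes at room temperature. Remaining NADH coupled via diaphorase/resazurin; resorufin fluorescence read at 0 and 20 minutes, normalized to enzyme-free and DMSO wells.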
GLP1R cytotox: cytotoxic in the GLP-1 receptor inverse agonist counter-screen; HEK293 cAMP-luciferase reporter cells, luminescence, 24 h; Potency, µM (top dose mostly 38.3 µM), for inactives: at the highest dose activity change, negative = inhibition, most hits filed as inhibitors; hit rate 0.13% among 410,000; AID 624418;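 note: loss of luciferase light is scored as toxicity; potency is the fitted concentration of half-maximal effect; % is set by controls: 0 for no effect and ±100 for the full control effect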
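Cells in DMEM/10% Nu serum/1% pen-strep, 1536-well format. Pre-incubated 12 h, dosed with 23 nL compound, incubated a further 24 h. Luciferase detection, 12 min at room temp, luminescence.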
p53 reactivation: restores transcriptional activity of mutant p53; H1299 p53-A138V BP100-luciferase reporter, luminescence, 24 h; Potency, µM (series often up to 92.2 µM), for inactives: at the highest dose activity change, positive = activation, actives largely listed as activators; hit rate 0.063% among 320,000; note: potency is the fitted concentration of half-maximal effect; % of control where 0% means no effect; nearly all actives have a fitted effect of over 45% in size
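H1299 (p53-null), stable ts p53-A138V + BP100-Luc; 1000 cells/well, Opti-MEM/10% FBS; cpd 4 pt, 1:5; 24 h, 37 deg C, 5% CO2; detection reagent 10 min RT; luminescence.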
ClpP mod: qHTS Assay for Activators of ClpP; ATP-dependent Clp protease proteolytic subunit (Bacillus subtilis (strain 168)), P80244; purified B. subtilis ClpP, FRET peptide cleavage, 20 min; Potency, µM (series often up to 57.5 µM), without a hit: at the top dose activity change, negative = active; hit rate 1.9% among 340,000; AID 651965, 2013; active = well fitted falling curve with a large enough effect; inconclusive = small, poorly fitted or top-dose-only effect; inactive = no such curve, though single readings can be large or run the other way; note: potency is the fitted concentration of half-maximal effect; the source files actives as falling curves though it sought activators and does not explain the sign; nearly all actives have a fitted effect of over 65% in size
Target sequence (P80244 whole entry, looked up): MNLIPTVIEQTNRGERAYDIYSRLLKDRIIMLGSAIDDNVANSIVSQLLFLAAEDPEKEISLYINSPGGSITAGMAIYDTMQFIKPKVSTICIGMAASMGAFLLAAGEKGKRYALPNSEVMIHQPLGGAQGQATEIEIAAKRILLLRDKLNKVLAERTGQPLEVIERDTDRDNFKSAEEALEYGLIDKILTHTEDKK
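Buffer: 100 mM Tris/HCl pH8, 100 mM KCl, 0.05% low protease BSA, 2.5% glycerol, 0.01% Tween-20. ClpP 10 microg/mL final; 20 min RT; delta FRET normalized to ADEP and DMSO controls.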
GLP1R inv ag: inverse agonists of human GLP-1 receptor; hit rate 1.6% among 410,000; Potency, µM (highest dose often 38.3 µM), for the others: top-dose activity change, negative = inhibition, actives largely listed as inhibitors; HEK293 GLP-1R CRE-luciferase, luminescence, 24 h; GLP-1R form is constitutively active; note: potency is the fitted concentration of half-maximal effect; % is set by controls: 0 for no effect and ±100 for the full control effect; nearly all actives have a fitted effect of over 55% in size
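Cells are plated, allowed 12 hours at 37 deg C, then treated with compounds for 24 hr before luciferase detection reagent is added and luminescence is read after 12 min at room temperature. The HEK293 line carries constitutively active GLP-1R with a cAMP-responsive reporter.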
Numbers without * were called inactive; ? = inconclusive; . = no result shown; ! = not active in a repeat. Unless noted, calls come from the whole dose curve; as a rule, active = well fitted curve in the direction sought with a large enough effect; inconclusive = small, poorly fitted or top-dose-only effect, or another doubt; inactive = no such curve, though single readings can be large; an effect the other way counts as inactive or inconclusive.

SMILES	GLP1R ag	LDHA block	GLP1R cytotox	p53 reactivation	ClpP mod	GLP1R inv ag
COc1ccc(-c2ccc(=O)n(CC(=O)NCc3ccco3)n2)cc1	24%	4	-2%	-9%	25µM*	18%
CCOC(=O)N1CCN(C(=O)c2ccccc2NC(=O)c2ccc(OC)cc2)CC1	0%	-2	-25%	-11%	0%	-20%
O=S(=O)(c1ccc(NC(=S)Nc2ccccc2)cc1)N1CCOCC1	9%	-2	-20%	-9%	0%	1%
CC(=O)N1CCN(c2ccc(NCc3cccc4ccccc34)cc2)CC1	?	11	-9%	.	.	8%
Cc1cc(C)nc(Sc2ncnc3sc4c(c23)CCC4)n1	4%	-7	-8%	-3%	13µM*	-9%
CCN(CC)C(=O)CSc1nc(N)c(C#N)c(-c2cccs2)c1C#N	2%	-1	-6%	-7%	?	0%
CC(NC(=O)c1ccc(Br)cc1)c1ccc2c(c1)CCCC2 (centres undefined)	2%	-2	-2%	-10%	0%	10µM*
CCOC(=O)c1ccc2c(c1)C(=O)N(C1CCCCC1)C2=O	-18%	-7	-14%	-1%	0%	0%
COC(=O)CN(C(=O)CSc1nnc(-c2cccc(OC)c2)o1)c1ccc(OC)cc1	17%	4	-3%	1%	16µM*	3%
Cc1onc(-c2ccccc2)c1CNC(=O)Nc1ccc(C(F)(F)F)cc1	9%	4	?	-2%	.	?
Cc1ccc(/C=N/N(C)S(=O)(=O)c2ccc(C)cc2)cc1	7%	0	7%	6%	-2%	10µM*
CC1(C)Cc2c(C#N)c(NC3CCCCC3)nc(-c3ccco3)c2CO1	.	.	.	6%	.	.
O=C(CN1C(=O)c2cccc3cccc(c23)C1=O)N1CCCCCC1	-2%	-5	-12%	2%	28µM*	7.9µM*
CSc1cccc(Nc2cc(C(=O)NCCCN(Cc3ccccc3)C(C)C)c3ccccc3n2)c1	.	-1	1%	.	35µM*	?
O=C(Cc1c(O)c2ccccc2[nH]c1=O)NC1CCCCCC1	1%	-7	13%	23%	20µM*	0%
Cc1nn(C)c(C(=O)NNC(=S)NCc2ccco2)c1Cl	0%	-3	-20%	5%	1%	15%
Cc1nn(-c2ccccc2)c2sc(C(=O)OCn3nnc4ccccc4c3=O)cc12	-1%	-2	9%	0%	10µM*	14%
CC(C)C(=O)NCCc1nc2ccccc2n1C	-3%	-2	3%	-10%	4%	7%
COc1cc(OC)cc(-c2c(C#Cc3ccsc3)c3cc(-c4cnc(OC)nc4)ccc3n2C)c1	9%	-1	5%	-5%	5%	0%
CN(CC(=O)Nc1ccc(OC(F)(F)F)cc1)C(=O)Cc1cccs1	4%	-5	-3%	-5%	1%	11µM*
COC(=O)c1ccc(COc2ccccc2Cc2ccccc2)o1	.	-5	.	.	.	.
CCOC(=O)c1sc(NC(=O)C2=COCCO2)c(C#N)c1C	?	5	1%	0%	-1%	12%
O=C1c2cccc3cccc(c23)C(=O)N1CC1CCN(S(=O)(=O)c2ccc(F)cc2)CC1	2%	-4	-11%	-10%	13µM*	0%
CC1CCCCC1NC(=O)COC(=O)COc1ccccc1F (centres undefined)	-9%	-7	-1%	4%	28µM*	5%
CC(NC(=O)C1=CC=CN2CCS(=O)(=O)N=C12)c1ccc(Cl)cc1Cl (centres undefined)	0%	-8	-8%	-6%	25µM*	-6%
Cc1cc(C(=O)N/N=C/c2cc(N=Nc3ccccc3)ccc2O)n[nH]1	4%	3	?	13µM*	1%	-23%
Cc1ccc(S(=O)(=O)N2CCOCC2)cc1NC(=O)COc1ccc2c(C)cc(=O)oc2c1	1%	-5	10%	-13%	32µM*	3%
